Our source for the PBM binding z-score values is the supplement of paper PMC6555819.

Experiment in all cases: PBM binding z-score (relative to random genomic background probes); higher = stronger binding; sequences stand for … in GC…GCGATTGACAGCGTAGAATGAAGG
For assay [1], the system named is RARb homodimer (NR concentration 270 nM). Put shortly:
(§1)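 Ligand-free nuclear receptor dimers were applied to custom Agilent 4×180K protein-binding microarrays whose double-stranded probes carried direct-repeat seeds, single-nucleotide variants, half-site ablations and random human genomic background sequences in 34-nt variable regions. Incubation lasted 1 h. Binding z-scores were computed against the random background probes from regression-normalized fluorescence.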

Assay [2] deals with RARg:RXRa (NR concentration 270 nM, RXRa partner concentration 90 nM). Put shortly: as §1
In assay [3] the test system is RARg homodimer (NR concentration 270 nM). Put shortly: as §1
Assay [4] concerns RXRa DBDmut IVT, anti-RXR (DBD mutation: RXRa K156A/R161A, NR concentration 90 nM). Put shortly: as §1
In assay [5] the test system is RXRa homodimer (NR concentration 180 nM). Put shortly: as §1
The test system of assay [6] is THRa:RXRa (NR concentration 90 nM, RXRa partner concentration 90 nM). Put shortly: as §1
In assay [7] the test system is THRa homodimer (NR concentration 90 nM). The gist of the method:
as §1

Assay [8] concerns VDR homodimer (NR concentration 270 nM). The gist of the method: as §1

As for CAGCCTAGGTCAGGGCCAGTCTAGGAGGAACGTT, the PBM binding z-score is 2.6 in assay [1]; 2.83 in assay [2]; 3.7 in assay [3]; -0.45 in assay [4]; 1.5 in assay [5]; 1.98 in assay [6]. For the same sequence, the figures for the PBM binding z-score in assay [7] and in assay [8] were 0.28 and -0.275, respectively.
Regarding TCATATAGGCAAACAGGTGAAAGTCCGTAAGTTA, the PBM binding z-score was 0.521 in assay [1]; 0.00145 in assay [2]; 0.112 in assay [3]; 1.26 in assay [4]; 0.527 in assay [5]; 0.197 in assay [6]. The PBM binding z-score is 0.185 in assay [7] and 0.251 in assay [8].
For the sequence TCATATAGGTAATGCAGGTGAAAGTCGGCATCTA, the PBM binding z-score in assay [1] amounted to 0.531; in assay [2], 0.489; in assay [3], 0.438; in assay [4], 1.04; in assay [5] it was 0.993; in assay [6] it was 1.1. In addition, the PBM binding z-score in assay [7] was determined as 0.297; in assay [8] it was 0.176.
On to CCTACTGGGCCAAAAAGGTCATTGTTGCCGATAA, for which the PBM binding z-score in assay [1] was 4.29; in assay [2] it was 4.28; in assay [3], 3.91; in assay [4], 0.617; in assay [5], 4.21; in assay [6], 2.92. Also, the PBM binding z-score in assay [7] worked out at 0.342; in assay [8] it was 2.3.
Take CCTACTGGGCCATTCAGAGGTCATTGACCATATG: the PBM binding z-score in assay [1] turned out to be 4.16; in assay [2] it was 4.57; in assay [3], 3.23; in assay [4], 0.945; in assay [5] it was 3.98; in assay [6] it was 3.28. The PBM binding z-score in assay [7] was determined as 1.45; in assay [8] it was 3.34.
Take GCTGGTAGGTCAGGTTGGTCAGCTAACGGGTACG: the PBM binding z-score in assay [1] came to 2.87; in assay [2], 2.48; in assay [3] it was 3.76; in assay [4], 0.0797; in assay [5], 1.23; in assay [6], 1.12. In addition, the PBM binding z-score in assay [7] was determined as 0.417; in assay [8], 0.965.
TCTTCTAGATCAGCAGGTTAAGAAAGCTGGCCAA: the PBM binding z-score in assay [1] was -0.301; in assay [2], 0.12; in assay [3] it was 0.0708; in assay [4] it was 0.571; in assay [5], 0.331; in assay [6], 0.17. In addition, the PBM binding z-score was -0.696 in assay [7] and -0.431 in assay [8].
